The values that follow come from the supplement of paper PMC6555819.

Common to all, as to assay: PBM binding z-score (relative to random genomic background probes); higher = stronger binding; sequences stand for … in GC…GCGATTGACAGCGTAGAATGAAGG
Test [1] relates to FXR:RXRa (NR concentration 270 nM, RXRa partner concentration 90 nM). In outline:
(§1)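 Custom Agilent 4×180K protein-binding microarrays carried double-stranded probes, each with a 34-nt variable region. These regions held direct-repeat seeds, single-nucleotide variants, half-site ablations and random human genomic background sequences. Ligand-free nuclear receptor dimers were incubated on the arrays for 1 h, antibodies against each partner (one per run) detected binding, and scanned fluorescence was regression-normalized. Binding z-scores take the random background probes as reference.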

Test [2] concerns LXRa:RXRa (NR concentration 270 nM, RXRa partner concentration 90 nM). In outline:
as §1

Test [3] relates to LXRa homodimer (NR concentration 270 nM). In outline:
as §1

Test [4] concerns LXRb:RXRa (NR concentration 270 nM, RXRa partner concentration 90 nM). In a few lines: as §1
Test [5] has as its system LXRb homodimer (NR concentration 270 nM). In a few lines:
as §1

The test system of test [6] is PPARa:RXRa (NR concentration 270 nM, RXRa partner concentration 90 nM). In outline: as §1
In test [7] the test system is PPARg:RXRa (NR concentration 180 nM, RXRa partner concentration 90 nM). In a few lines: as §1
Test [8] has as its system PPARg:RXRa 270nM:90nM, anti-RXR (NR concentration 270 nM, RXRa partner concentration 90 nM). In a few lines:
as §1

Test [9] deals with PPARg:RXRa 30nM:10nM, anti-RXR (NR concentration 30 nM, RXRa partner concentration 10 nM). In a few lines:
as §1

Test [10] has as its system PPARg:RXRa 90nM:30nM, anti-RXR (NR concentration 90 nM, RXRa partner concentration 30 nM). In outline:
as §1

Test [11] deals with PPARg:RXRa DBDmut IVT, anti-RXR (DBD mutation: RXRa K156A/R161A, NR concentration 270 nM, RXRa partner concentration 90 nM). In a few lines: as §1
In test [12] the test system is PPARg:RXRa IVT, anti-PPARg (NR concentration 270 nM, RXRa partner concentration 90 nM). In a few lines:
as §1

Test [13] deals with PPARg DBDmut:RXRa IVT, anti-PPARg (DBD mutation: PPARg1 K132A/R137A, NR concentration 270 nM, RXRa partner concentration 90 nM). In outline:
as §1

The subject of test [14] is PPARg DBDmut IVT, anti-PPARg (DBD mutation: PPARg1 K132A/R137A, NR concentration 270 nM). In a few lines: as §1
For test [15], the system named is PPARg homodimer (NR concentration 180 nM). In outline:
as §1

Test [16] has as its system PXR:RXRa (NR concentration 270 nM, RXRa partner concentration 90 nM). In a few lines: as §1
Test [17] concerns PXR homodimer (NR concentration 270 nM). In a few lines: as §1
In test [18] the test system is RARa:RXR (NR concentration 270 nM, RXRa partner concentration 90 nM). In a few lines:
as §1

The subject of test [19] is RARa homodimer (NR concentration 270 nM). In outline:
as §1

The subject of test [20] is RARb:RXRa (NR concentration 270 nM, RXRa partner concentration 90 nM). In outline: as §1

With TAGCCTAGGTCATGCCGGCCAGTATAGTGTCGGC, the PBM binding z-score in test [1] is 3.44; in [2] it was 2.68; in test [3], 0.0179; in test [4], 1.57; in test [5] it was -0.0168; in test [6], 3.07. Moreover, the PBM binding z-score worked out at 1.99 in test [7]; 2.08 in test [8]; 0.0348 in [9]; 1.34 in test [10]; 1.13 in test [11]; 2.47 in [12]. In addition, the PBM binding z-score is -0.929 in [13]; -0.11 in test [14]; 0.237 in [15]; 0.798 in test [16]; -0.486 in test [17]; 1.77 in test [18]. Besides, the figures for the PBM binding z-score in test [19] and in test [20] were -0.917 and 3.48, respectively.
For GCGACTCGGGCATCAGCAGGTTACCATAACTTAA, the PBM binding z-score is -0.428 in test [1]; -0.386 in test [2]; -0.511 in test [3]; -0.334 in test [4]; -1.48 in test [5]; 0.263 in test [6]. Moreover, the PBM binding z-score in test [7] was 0.266; in test [8] it was -0.256; in [9], -0.629; in test [10], -0.12; in test [11] it was 0.301; in test [12] it was -0.204. The PBM binding z-score in [13] is -0.845; in test [14], -1.46; in test [15], -0.774; in [16], -0.236; in test [17] it was -0.725; in test [18] it was 0.133. For the same sequence, the PBM binding z-score in test [19] is -0.931; in [20], 0.242.
As for ATACCAAGGTGATAGTGAGGTCGTTGATACTAAC, the PBM binding z-score in [1] came to 1.53; in test [2], 1.39; in test [3] it was 0.943; in test [4], 1.4; in test [5], 0.0823; in [6], 1.81. Moreover, the PBM binding z-score worked out at 0.759 in test [7]; 0.98 in test [8]; 0.458 in test [9]; 0.738 in test [10]; 0.454 in [11]; 1.64 in [12]. For the same sequence, the PBM binding z-score was 0.276 in test [13]; 0.701 in test [14]; 1.01 in [15]; 3.17 in test [16]; 1.94 in [17]; 2.23 in test [18]. For the same sequence, the values for the PBM binding z-score in [19] and in test [20] were 0.553 and 1.51, respectively.
With GTACCAAGGTGAATAGGTCGTAGATGAGTAGGCG, the PBM binding z-score in [1] is 0.946; in test [2], 0.897; in test [3] it was -0.305; in [4], 0.416; in [5], -0.297; in [6], 2.39. Also, the PBM binding z-score is 1.82 in test [7]; 2.02 in test [8]; 0.602 in test [9]; 1.25 in test [10]; 1.69 in test [11]; 2.84 in test [12]. Also, the PBM binding z-score in test [13] was -0.433; in test [14], -0.143; in [15], 0.982; in test [16] it was 0.659; in [17] it was -0.144; in [18] it was 1.8. Moreover, the results for the PBM binding z-score in [19] and in test [20] were 0.467 and 2.17, respectively.
Regarding AGAATGAGGCTAAGATCAGGGAAACAGAATACAT, the PBM binding z-score is -0.36 in test [1]; -0.634 in [2]; -0.0824 in test [3]; -0.157 in test [4]; -0.737 in [5]; -0.0265 in test [6]. Also, the PBM binding z-score turned out to be 0.645 in test [7]; 0.202 in test [8]; 0.113 in [9]; 0.138 in test [10]; 0.345 in [11]; 0.552 in test [12]. For the same sequence, the PBM binding z-score was 0.582 in test [13]; 0.0133 in test [14]; 0.00249 in [15]; -0.259 in test [16]; 0.0356 in test [17]; -0.0952 in test [18]. Further, the PBM binding z-score in test [19] is 0.229; in test [20], 0.158.
TCTCGGAGGACACGGAGGTCAGAGCTTTCCAGAG: the PBM binding z-score in [1] was 1.72; in test [2], 1.54; in test [3] it was 0.806; in test [4], 1.13; in [5], -1.06; in test [6] it was 2.22. Besides, the PBM binding z-score in test [7] worked out at 0.548; in test [8], 1.54; in [9] it was 1.85; in test [10], 1.75; in test [11], 1.26; in test [12], 1.06. Also, the PBM binding z-score in test [13] is -0.769; in test [14], -1.39; in test [15] it was 1; in test [16], 2.45; in [17], 2.46; in test [18], 2.29. For the same sequence, the PBM binding z-score in test [19] is -0.596; in test [20] it was 3.25.
Regarding GCTTGCAGGCCATTTGGGTCACTCAATGACGGGC, the PBM binding z-score in [1] was 0.139; in test [2], 0.261; in test [3] it was -0.325; in test [4], 0.146; in [5], -0.138; in [6], 1.74. Moreover, the PBM binding z-score in [7] turned out to be 0.845; in [8], 0.922; in [9], 0.00542; in test [10], 0.391; in test [11], 3.07; in [12] it was 3.01. Besides, the PBM binding z-score was -0.212 in test [13]; -0.514 in [14]; 0.237 in [15]; 0.662 in [16]; 0.0952 in [17]; 1.09 in test [18]. Moreover, the values for the PBM binding z-score in test [19] and in test [20] were -0.792 and 1.76, respectively.
